SMILES strings stand for the structures. Records with an inconclusive call do not appear. Calls of active or inactive are those of the source. Unless noted, calls come from the whole dose curve.

Assay [1] can be described thus: Nuclear factor erythroid 2-related factor 2/antioxidant responsive element (Nrf2/ARE) small molecule agonists: qHTS cell viability counter screen in human keratinocytes (AID 1919968; active = well fitted curve in the direction sought with a large enough effect in the repeat runs; an effect the other way counts as inactive or inconclusive; note: nearly all actives have a fitted effect of over 55% in size). The essentials: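 In human HaCaT keratinocytes stably expressing an ARE-driven luciferase, compound exposure lasted 23 h at 37 C under 5% CO2. Viable cells are quantified with a protease-based fluorogenic reagent (CellTiter-Fluor) read 1 h after addition.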
(In general: qHTS replaces the single test concentration by a dilution series.)

Assay [2] has as its target Gonadotropin-releasing hormone receptor (Homo sapiens) (UniProt P30968). The assay is described as follows: Human gonadotropin-releasing hormone receptor (GnRHR) small molecule agonists, calcium flux assay in GnRHR-HEK293 cells (AID 1920063). Note: nearly all actives have a fitted effect of over 35% in size. Note: potency is the fitted concentration of half-maximal effect. The essentials: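 Intracellular calcium rise is the read-out: engineered human GnRHR HEK293 cells, dye-loaded, are exposed to DMSO-dissolved compounds and fluorescence at Ex/Em 480/540 is tracked for 3 min.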

Assay [3] in a line: G protein-coupled receptor (GPCR) small molecule agonists, calcium flux assay: HEK293 wild type cell line counter screen (AID 1920065). The essentials:
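Fluorescence intensity signals activation. After overnight (18 h) culture and a 1 h calcium dye load at 37 C, compounds are added by pin tool and the plate read at 480/540 nm for 3 min in 1 s steps.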
A general note: Calcium flux is commonly read through the fluorescence of an indicator in the cells.

Assay [4] in a line: p53 small molecule agonists, cell-based qHTS assay with rat liver microsomes (AID 1963578). The essentials:
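Read-out is beta-lactamase reporter fluorescence (LiveBLAzer, 2 h, room temperature, dark) in p53RE-bla cells treated 16 h at 37 C with compound, rat liver microsomes and NADPH, both 0.5 mg/mL final.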

Assay [5] is described as follows: p53 small molecule agonists, cell-based qHTS assay with human liver microsomes: qHTS cell viability counter screen (AID 1963579). Note: nearly all actives have a fitted effect of over 45% in size. The essentials:
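Cells carrying the p53 response-element beta-lactamase reporter are treated for 16 h at 37 C with test compounds in the presence of human liver microsomes and NADPH (both 0.5 mg/mL final); ATP-based CellTiter-Glo luminescence then reports viability.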

Assay [6] in a line: p53 small molecule agonists, cell-based qHTS assay with rat liver microsomes: qHTS cell viability counter screen (AID 1963580). Note: nearly all actives have a fitted effect of over 45% in size. The essentials:
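Luminescent ATP readout (CellTiter-Glo, 30 min at room temperature) reports viability of p53RE-bla HCT-116 cells after 16 h at 37 C with test compounds under metabolic activation by rat liver microsomes and NADPH at 0.5 mg/mL final each.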

Assay [7] is described as follows: p53 small molecule agonists, cell-based qHTS assay: qHTS cell viability counter screen (AID 1963581). Note: nearly all actives have a fitted effect of over 45% in size. In outline:
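Luminescence from CellTiter-Glo, reflecting ATP content, serves as the cytotoxicity measure; it is taken after the 2 h reporter substrate step in HCT-116 p53RE-bla cells dosed for 16 h at 37 C.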

Assay [8] in a line: p53 small molecule agonists, cell-based qHTS assay (AID 1963582; active = well fitted activation curve with a large enough effect in the signal ratio in the repeat runs, not every such curve was filed as active; the % refers to the signal ratio). The essentials:
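After plating, p53RE-bla cells sat 5 h in the incubator; compounds or DMSO vehicle were pinned in; a 16 h incubation at 37 C followed; FRET substrate was added and, 2 h later at RT, fluorescence was measured.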

The target of assay [9] is 5-hydroxytryptamine receptor 2A (Homo sapiens) (UniProt P28223). Kind of assay: 5-hydroxytryptamine receptor 2A (HTR2A) small molecule agonists, cell-based qHTS assay (AID 1963587). Note: nearly all actives have a fitted effect of over 30% in size. Note: potency is the fitted concentration of half-maximal effect. The essentials:
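HTR2A-CHO cells, plated 18 h at 37 C/5% CO2, dye-loaded 1 h at 37 C; compounds in DMSO added by pin tool (agonist mode). Intracellular calcium flux read as kinetic fluorescence on FDSS over 2 min at 1 s intervals.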

Assay [10] has as its target Muscarinic acetylcholine receptor M1 (Homo sapiens) (UniProt P11229). The assay is described as follows: Cholinergic receptor muscarinic 1 (CHRM1) small molecule agonists, cell-based qHTS assay (AID 1963589). Note: nearly all actives have a fitted effect of over 35% in size. Note: potency is the fitted concentration of half-maximal effect. The essentials:
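Fluorescent calcium dye reports M1 activation in stably transfected CHO cells. Compounds, 15 concentrations, added after 1 h dye loading at 37 C; kinetic reading at 1 sec intervals.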

Assay [11] can be described thus: cAMP Responsive Elements (CRE) small molecule agonists, cell-based qHTS assay (AID 1963590). The essentials:
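Compound exposure lasted 3 h at 37 C/5% CO2 in CRE-bla HEK 293T cells grown in assay medium with 10% dialyzed FBS and 25 mM HEPES. Reporter signal came from LiveBLAzer B/G FRET substrate, 2 h, room temperature.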

Assay [12] in a line: cAMP Responsive Elements (CRE) small molecule antagonists, cell-based qHTS assay (AID 1963591; active = well fitted inhibition curve with a large enough effect in the signal ratio in the repeat runs, not every such curve was filed as active; the % refers to the signal ratio). In outline: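 Stimulation used NKH477 at a final 0.25 uM for 3 h in compound-treated CRE-bla HEK293T cells, seeded 18 h beforehand. Reporter activity was measured with LiveBLAzer B/G FRET substrate after 2 h at room temperature.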
In assay [13] the target is Beta-2 adrenergic receptor (Homo sapiens) (UniProt P07550). Kind of assay: Adrenergic beta2 receptor (ADRB2) small molecule antagonists, cell-based qHTS assay (AID 1963592). Note: series mostly up to about 92 µM; nearly all actives have a fitted effect of over 50% in size. The essentials:
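Assay format: CHO-ADRB2 cells, 18-20hr seeding at 37C/5% CO2, then compound plus 1nM isoproterenol agonist mix for 0.5hr RT. Homogeneous time-resolved fluorescence cAMP detection after 1hr, expressed as 665/615 nm ratio.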

Assay [14] shares this target. The assay is described as follows: Adrenergic beta2 receptor (ADRB2) small molecule agonists, cell-based qHTS assay (AID 1963593).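 Note: CHO cells stably overexpressing human ADRB2.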 The essentials: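 CHO cells stably over-expressing ADRB2 were plated overnight at 37C, then dosed with compounds plus a stimulation mix containing 100uM IBMX and 25uM Ro-20-1724 for 0.5hr at room temperature. cAMP was measured by HTRF competition, 1hr.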

Assay [15] addresses D(2) dopamine receptor (Homo sapiens) (UniProt P14416). Kind of assay: Dopamine D2 receptor (DRD2) small molecule agonists, cell-based qHTS assay (AID 1963594). Note: nearly all actives have a fitted effect of over 35% in size. In outline:
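HEK293 cells stably expressing DRD2 were cultured 24 h at 37 C, then given Ro20-1724 (0.1 mM final) and compounds for 10 min at room temperature. NKH477 (200nM) was then added for 30 min. cAMP was read by HTRF.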

Assay [16] has the same target. Kind of assay: Dopamine D2 receptor (DRD2) small molecule antagonists, cell-based qHTS assay (AID 1963595; active = well fitted inhibition curve with a large enough effect in the signal ratio in the repeat runs, with a control signal flat; the % refers to the signal ratio). The essentials:
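In this cell-based antagonist screen, compounds act for 10 min at room temperature before a 30 min challenge with 12 nM quinpirole and 200 nM NKH477. cAMP is quantified by HTRF competition in DRD2-HEK293 cells containing 0.1 mM Ro20-1724.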

In assay [17] the target is 5-hydroxytryptamine receptor 2A (Homo sapiens) (UniProt P28223). Kind of assay: 5-hydroxytryptamine receptor 2A (HTR2A) small molecule antagonists, cell-based qHTS assay (AID 1963586). Note: nearly all actives have a fitted effect of over 45% in size. Note: potency is the fitted concentration of half-maximal effect. The essentials: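 CHO cells stably expressing human HTR2A were plated for 18 h at 37 C, then loaded with calcium dye for 1 h. Compounds were preincubated 5 min at room temperature before DOI (4 nM solution) was added. Kinetic fluorescence was read for 3 min.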

Assay [18] addresses Muscarinic acetylcholine receptor M1 (Homo sapiens) (UniProt P11229). Kind of assay: Cholinergic receptor muscarinic 1 (CHRM1) small molecule antagonists, cell-based qHTS assay (AID 1963588). Note: nearly all actives have a fitted effect of over 40% in size. Note: potency is the fitted concentration of half-maximal effect. The essentials: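 Compounds were tested at 15 concentrations in three independent runs. Dye-loaded CHRM1-CHO cells were exposed 5 min at room temperature before stimulation by acetylcholine added at 50nM. Intracellular calcium was read kinetically on FDSS for 3 min.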

Assay [19] has as its target KiSS-1 receptor (Homo sapiens) (UniProt Q969F8). Kind of assay: Human kisspeptin (KISS1R) small molecule agonists, calcium flux assay in KISS1R-HEK293 cells (AID 1920064; active = well fitted curve in the direction sought with a large enough effect in the repeat runs; an effect the other way counts as inactive or inconclusive). In outline:
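Concentration-response testing used 15 concentrations in triplicate on human KISS1R-expressing HEK293 cells. Calcium-dependent fluorescence (Ex/Em 480/540) was followed kinetically for 3 min after compound transfer.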

The nature of assay [20]: p53 small molecule agonists, cell-based qHTS assay with human liver microsomes (AID 1963577). In outline: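 Compounds act here after metabolic activation: human liver microsomes and NADPH, both at 0.5 mg/mL final, were co-added to p53RE-bla cells. Incubation ran 16 h at 37 C, followed by LiveBLAzer detection.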

Sequence of D(2) dopamine receptor (Homo sapiens) (P14416 whole entry, looked up): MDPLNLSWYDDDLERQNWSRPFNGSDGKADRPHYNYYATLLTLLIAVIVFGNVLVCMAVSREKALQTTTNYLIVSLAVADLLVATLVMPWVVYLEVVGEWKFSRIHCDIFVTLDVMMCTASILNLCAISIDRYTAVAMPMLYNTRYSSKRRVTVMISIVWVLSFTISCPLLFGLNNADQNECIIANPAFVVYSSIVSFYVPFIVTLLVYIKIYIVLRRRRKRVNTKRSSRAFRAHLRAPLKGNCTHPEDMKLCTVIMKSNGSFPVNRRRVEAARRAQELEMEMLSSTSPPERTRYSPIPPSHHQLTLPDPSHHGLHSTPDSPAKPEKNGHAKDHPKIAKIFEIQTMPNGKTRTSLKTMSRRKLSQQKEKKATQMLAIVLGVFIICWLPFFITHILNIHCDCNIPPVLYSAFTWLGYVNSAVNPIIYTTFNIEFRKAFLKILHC
Sequence of 5-hydroxytryptamine receptor 2A (Homo sapiens) (P28223 whole entry, looked up): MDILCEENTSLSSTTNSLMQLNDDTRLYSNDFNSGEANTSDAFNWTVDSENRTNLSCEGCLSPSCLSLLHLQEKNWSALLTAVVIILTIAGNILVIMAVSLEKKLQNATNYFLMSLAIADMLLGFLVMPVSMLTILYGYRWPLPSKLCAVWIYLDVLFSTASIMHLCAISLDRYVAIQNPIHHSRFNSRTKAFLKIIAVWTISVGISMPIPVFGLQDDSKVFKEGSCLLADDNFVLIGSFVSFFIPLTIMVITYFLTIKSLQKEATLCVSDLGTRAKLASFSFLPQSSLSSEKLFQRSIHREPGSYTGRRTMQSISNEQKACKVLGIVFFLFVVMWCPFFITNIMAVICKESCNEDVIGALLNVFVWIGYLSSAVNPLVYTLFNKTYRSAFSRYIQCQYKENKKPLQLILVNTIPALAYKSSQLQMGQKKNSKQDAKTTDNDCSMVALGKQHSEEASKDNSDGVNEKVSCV
Sequence of Muscarinic acetylcholine receptor M1 (Homo sapiens) (P11229 whole entry, looked up): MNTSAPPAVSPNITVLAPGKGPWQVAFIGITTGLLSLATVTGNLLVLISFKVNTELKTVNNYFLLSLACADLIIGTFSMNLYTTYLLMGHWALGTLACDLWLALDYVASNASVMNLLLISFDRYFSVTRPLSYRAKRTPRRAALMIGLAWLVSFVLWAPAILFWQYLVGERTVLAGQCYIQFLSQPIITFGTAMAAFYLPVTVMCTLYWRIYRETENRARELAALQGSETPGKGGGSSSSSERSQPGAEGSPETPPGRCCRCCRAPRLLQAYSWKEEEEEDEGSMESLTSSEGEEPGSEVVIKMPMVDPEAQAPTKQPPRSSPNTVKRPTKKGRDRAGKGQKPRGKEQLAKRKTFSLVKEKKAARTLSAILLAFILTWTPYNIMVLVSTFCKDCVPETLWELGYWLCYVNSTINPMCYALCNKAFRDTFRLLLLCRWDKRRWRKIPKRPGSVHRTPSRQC
Sequence of Beta-2 adrenergic receptor (Homo sapiens) (P07550 whole entry, looked up): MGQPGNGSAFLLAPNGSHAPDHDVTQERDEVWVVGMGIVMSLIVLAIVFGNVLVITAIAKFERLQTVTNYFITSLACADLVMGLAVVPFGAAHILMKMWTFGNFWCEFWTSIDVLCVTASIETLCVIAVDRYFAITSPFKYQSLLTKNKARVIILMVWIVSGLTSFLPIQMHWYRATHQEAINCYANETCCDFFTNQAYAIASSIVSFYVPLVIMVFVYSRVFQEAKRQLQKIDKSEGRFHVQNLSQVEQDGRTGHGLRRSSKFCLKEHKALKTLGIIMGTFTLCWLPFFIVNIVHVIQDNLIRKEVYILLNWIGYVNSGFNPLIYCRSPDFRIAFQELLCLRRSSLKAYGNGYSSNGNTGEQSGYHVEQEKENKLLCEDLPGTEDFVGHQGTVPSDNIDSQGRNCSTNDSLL
Sequence of Gonadotropin-releasing hormone receptor (Homo sapiens) (P30968 whole entry, looked up): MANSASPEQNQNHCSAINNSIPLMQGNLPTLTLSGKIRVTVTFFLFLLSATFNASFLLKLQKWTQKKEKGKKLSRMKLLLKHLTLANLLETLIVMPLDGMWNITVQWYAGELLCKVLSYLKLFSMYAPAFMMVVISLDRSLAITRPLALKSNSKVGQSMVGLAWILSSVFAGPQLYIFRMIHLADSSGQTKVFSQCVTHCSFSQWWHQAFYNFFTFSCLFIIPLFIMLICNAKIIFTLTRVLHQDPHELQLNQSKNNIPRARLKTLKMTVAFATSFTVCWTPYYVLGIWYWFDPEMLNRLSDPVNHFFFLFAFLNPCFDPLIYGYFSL
Sequence of KiSS-1 receptor (Homo sapiens) (Q969F8 whole entry, looked up): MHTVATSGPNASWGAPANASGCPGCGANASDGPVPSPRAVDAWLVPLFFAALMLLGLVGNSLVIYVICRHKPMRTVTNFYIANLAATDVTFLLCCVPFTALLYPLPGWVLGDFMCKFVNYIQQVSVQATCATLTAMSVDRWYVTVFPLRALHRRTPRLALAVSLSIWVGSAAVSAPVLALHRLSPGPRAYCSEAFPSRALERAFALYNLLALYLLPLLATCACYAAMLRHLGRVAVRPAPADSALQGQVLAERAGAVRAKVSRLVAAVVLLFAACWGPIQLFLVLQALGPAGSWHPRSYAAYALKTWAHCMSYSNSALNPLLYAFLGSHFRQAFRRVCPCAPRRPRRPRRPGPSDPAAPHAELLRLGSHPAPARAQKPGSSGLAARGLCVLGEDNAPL

Consider `CCc1cccc(N(C)C(N)=Nc2cccc3ccccc23)c1`, for which the Potency result in assay [1], in [2], in assay [3], in assay [4], in [5] and in [6] was “inactive” in each case. In addition, the Potency result in assay [7], in [8], in assay [9], in [10], in [11] and in [12] was “inactive” each time. The Potency entry in assay [13], in assay [14], in [15] and in assay [16] was “inactive” throughout.

For the molecule `C[C@@H]1C[C@H]2[C@@H]3C[C@H](F)C4=CC(=O)C=C[C@]4(C)[C@@]3(F)[C@@H](O)C[C@]2(C)[C@@]1(O)C(=O)CO`, the Potency entry in assay [1], in assay [2], in [3], in assay [5], in assay [6] and in assay [7] was “inactive” in each case. Moreover, the Potency entry in assay [17], in assay [9], in assay [18], in assay [10], in assay [11] and in assay [13] was “inactive” in each case. The Potency entry in [15] and in assay [16] was “inactive” each time.

Regarding `CCOC(=O)[C@@H](C)Oc1ccc(Oc2nc3ccc(Cl)cc3o2)cc1`, the Potency result in assay [1], in [2], in [19], in [4], in assay [5] and in [6] was “inactive” each time. The Potency entry in assay [8], in assay [17], in assay [9], in assay [18], in assay [10] and in [12] was “inactive” in each case. The Potency result in assay [13], in [14], in assay [15] and in assay [16] was “inactive” throughout.

As for `OC[C@H]1O[C@@H](n2cnc3c(=S)nc[nH]c32)[C@H](O)[C@@H]1O`, the Potency entry in [1], in assay [2], in assay [3], in assay [5], in [6] and in [17] was “inactive” throughout. Moreover, the Potency result in assay [9], in assay [18], in assay [10], in assay [11], in assay [12] and in assay [13] was “inactive” throughout. The Potency result in assay [14] and in [16] was “inactive” each time.

As to `CCOc1ccccc1OCC1CNCCO1` (centres undefined), the Potency result in assay [1], in assay [2], in assay [3], in [4], in assay [5] and in [6] was “inactive” throughout. The Potency entry in assay [7], in assay [8], in assay [18], in assay [10], in assay [11] and in assay [12] was “inactive” in each case. In addition, the Potency result in assay [16] was “inactive”.

On to `CC(C)(C)c1cc(O)c(C(C)(C)C)cc1O`, for which the Potency result in assay [1], in assay [6], in assay [7], in assay [11], in [12] and in assay [14] was “inactive” in each case. Moreover, the Potency result in assay [15] and in [16] was “inactive” throughout. Besides, the Potency in [2] is 5.49 µM (active); in assay [17], 14.9 µM (active); in [9], 1.1 µM (active); in assay [18], 18.8 µM (active); in assay [10], 11 µM (active).

Regarding `CC(=O)CCc1ccc(OC(C)=O)cc1`, the Potency result in [1], in assay [2], in assay [3], in assay [20], in [4] and in assay [5] was “inactive” throughout. The Potency result in assay [6], in assay [7], in assay [8], in assay [17], in assay [9] and in assay [18] was “inactive” throughout. The Potency result in assay [10], in [12], in [13], in [15] and in assay [16] was “inactive” in each case.

Regarding `CC[C@H](C)COC(=O)/C=C/c1ccc(N=Cc2ccc(OC)cc2)cc1`, the Potency entry in [1], in [2], in assay [3], in assay [20], in assay [4] and in assay [7] was “inactive” each time. Also, the Potency entry in assay [17], in [18], in [10], in [12] and in assay [14] was “inactive” throughout.
